Our source for the outcome and AC50 values is PubChem BioAssay (EPA / NIEHS).

More than one record can exist for a structure, and the calls need not agree. Activity calls are given as the source filed them. How the source made its calls: active means hit-call score of the fitted dose curve at least 0.9, where 1 is the maximum; inactive means score below 0.9.

Read-out in the assay: Monocyte Chemoattractant Protein-1 (MCP1), CCL2 (gene 6347)
Nature of the assay: BSK_LPS_MCP1: BioMAP Diversity Plus: LPS Assay for Monocyte Chemoattractant Protein-1 (MCP1) Biomarker Activity (AID 2283081).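 On AC50: co-culture stimulated with LPS.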 To be noted: primary human HUVEC with PBMC; actives raise or lower the signal. The protocol:
BSK_LPS is a cell-based, multiplexed-readout assay that uses umbilical vein endothelium and peripheral blood mononuclear cells, a human vascular primary cell co-culture, with measurements taken at 24 hours after chemical dosing in a 96-well plate.BSK_LPS_MCP1 is an assay component measured in the BSK_LPS assay. It measures MCP-1 antibody related to regulation of gene expression using ELISA technology.Data from the assay component BSK_LPS_MCP1 was analyzed into 1 assay endpoint. This assay endpoint, BSK_LPS_MCP1, was analyzed with bidirectional fitting relative to DMSO as the negative control and baseline of activity. Using a type of binding reporter, gain or loss-of-signal activity can be used to understand changes in the signaling as they relate to the gene CCL2. Furthermore, this assay endpoint can be referred to as a primary readout, because this assay has produced multiple assay endpoints where this one serves a signaling function. To generalize the intended target to other relatable targets, this assay endpoint is annotated to the cytokine intended target family, where the subfamily is chemotactic factor.
The levels of cell surface (or secreted, indicated by the prefix "s") biomarker endpoints were measured by ELISA. Overt cytotoxicity to cells in confluent adherent cultures (all systems other than the BT system) was assessed by measuring total protein levels using sulforhodamine B (SRB) staining in parallel cultures at the time of biomarker measurements, indicated as SRB endpoints. For proliferation assays for adherent cell types, individual cell types are cultured at sub-confluence and relative cell numbers quantified by SRB staining at time points optimized for each system (48 h: 3C and CASM3C systems; 72 h: BT and HDF3CGF systems; 96 h: SAg system). SRB was performed by staining cells with 0.1% SRB after fixation with 10% TCA and reading wells at 560 nm.Viability and proliferation of PBMC (T cells) was quantified by Alamar Blue reduction for the SAg and BT systems. For PBMC viability (referred to as PBMC Cytotoxicity within the assay endpoint names), cells were plated (75,000/well in a 96-well plate) and then chemical samples added for 1 h before addition of activators, SEB and TSST-1 (20 ng/mL final concentration each). Cells were incubated for 90 h. Then, Alamar Blue (20 uL/well) (Invitrogen, Cat DAL1100) was added for 6 h, and the plates were read with a fluorescence microplate reader at 546/580 nm (excitation/emission). For PBMC proliferation, cells were plated and activated as above but incubated for only 16 h prior to addition of Alamar Blue. Plates were read after 6 h.
On to `CCOP(=S)(OCC)SCSc1ccc(Cl)cc1`, for which the result was inactive. Turning to `O=P1(N(CCCl)CCCl)NCCCO1` (stereo not given), the outcome was inactive. Turning to `CCOP(=S)(OCC)SCn1nnc2ccccc2c1=O`, the outcome was inactive. `O=C(O)C1C(C(=O)O)C2(Cl)C(Cl)=C(Cl)C1(Cl)C2(Cl)Cl` (stereo not given): the outcome was inactive. Same read-out and setting: the entry for `Cc1ccc([N+](=O)[O-])cc1C` is “inactive”.

On to `O=C(O)C(F)(OC(F)(F)C(F)(F)C(F)(F)F)C(F)(F)F` (stereo not given), for which the result was inactive.

In the case of `CCC(C)(C)c1ccc(O)cc1`, the outcome was inactive. Take `O=C(O)C(F)(F)OC(F)(F)C(F)(F)OC(F)(F)C(=O)O`: the outcome was inactive. `Nc1ccc(Cl)cc1`: the result was inactive. For `CCCCC(CC)COP(=O)(Oc1ccccc1)Oc1ccccc1` (stereo not given), the AC50 (commonly the midpoint of the concentration-response curve, whichever way the signal moves) is 7.43 µM (active).

For `COP(=O)(CCC(=O)NCO)OC`, the outcome was inactive. As to `OCC(F)(F)OC(F)(F)C(F)(F)OC(F)(F)C(F)(F)OC(F)(F)F`, the result was inactive and the concentration at half-maximal activity (AC50) is 52.2 µM (active). For `CCN(CC)c1ccccc1`, the outcome was inactive.

Turning to `CC(C)(C)c1ccc(O)cc1`, the outcome was inactive.

As for `Cc1cccc(N)c1`, the outcome was inactive. `O=[N+]([O-])c1ccc(Cl)c(Cl)c1`: the result was inactive.

Take `O=S(=O)(F)C(F)(F)C(F)(F)C(F)(F)C(F)(F)C(F)(F)C(F)(F)C(F)(F)C(F)(F)F`: the outcome was inactive.

Turning to `CCOP(=S)(OCC)SCSCC`, the outcome was inactive. The same measure, in the same setting: for `CSC(C)(C)C=NO` the value was “inactive”. Same read-out and setting: the entry for `NC(=O)C(F)(F)C(F)(F)F` is “inactive”; for `FC(F)(F)C(F)(C(F)(F)F)C(F)(F)C(F)(F)CC1CO1` (stereo not given) it is “inactive”; for `OCC(F)(F)OC(F)(F)C(F)(F)OC(F)(F)C(F)(F)OC(F)(F)CO` it is “inactive”. As to `CCCCc1ccccc1`, the result was inactive. For the compound `C=CC(=O)OCC(F)(F)C(F)F`, the result was inactive and the half-maximal activity concentration (AC50) is 20.8 µM (active). On to `CCOc1ccc(C(C)(C)COCc2cccc(Oc3ccccc3)c2)cc1`, for which the outcome was inactive. The same measure, in the same setting: the entry for `OCC1CO1` (stereo not given) is “inactive”. For the compound `Cc1ccc(O)cc1C`, the outcome was inactive. Take `Nc1ccc([N+](=O)[O-])cc1Cl`: the outcome was inactive. `CCOP(=S)(OCC)SCS(=O)(=O)CC`: the result was inactive. The same measure, in the same setting: for `O=[N+]([O-])c1ccccc1` the value was “inactive”.

For the compound `O=c1ssc(Cl)c1Cl`, the AC50 was 6.46 µM (active). As for `CC(O)C(F)(F)C(F)(F)F` (stereo not given), the result was inactive. For `O=P(Oc1ccccc1)(Oc1ccccc1)Oc1ccccc1`, the AC50 was 30 µM (active). Regarding `O=C(O)C(F)(F)C(F)(F)C(=O)O`, the result was inactive. With `C=CC(=O)OCC(CC)(COC(=O)C=C)COC(=O)C=C`, the AC50 is 3.29 µM (active). As for `COC(=O)C(F)(F)C(F)(F)OC(F)(C(F)(F)F)C(F)(F)OC(F)=C(F)F` (stereo not given), the outcome was inactive. On the same count and under the same terms, for `N#Cc1cc([N+](=O)[O-])ccc1N` the value was “inactive”.

As to `ClC(Cl)(Cl)c1ccccc1`, the outcome was inactive.
